Measurements reported in PubChem BioAssay (NCI).
The panel holds about 79,000 compounds, 15% with a hit somewhere; the sample as a whole holds those more often. No stated cut-off is given here; in the data, active means growth inhibition above about 70%; inactive means the rest.

Assays:
[1] = NCI Yeast Anticancer Drug Screen. Data for the rad50 strain (AID 155);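 further: 0% = growth of vehicle-only cultures of the same strain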; conditions: S. cerevisiae rad50 strain growth inhibition; at 50.0 µM; stronger effect = higher value
How it was run: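 DNA repair mutant yeast, compound exposure, growth read-out; inhibition is taken relative to vehicle.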

[2] = NCI Yeast Anticancer Drug Screen. Data for the mec2-1 strain (AID 157); conditions: S. cerevisiae mec2-1 strain, at 50.0 µM, stronger effect = higher value
How it was run: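 Using mec2-1 yeast: add compound, measure growth, express inhibition versus vehicle-treated cultures.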

[3] = NCI Yeast Anticancer Drug Screen. Data for the sgs1 mgt1 strain (AID 161);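 further: 0% = growth of cultures given vehicle only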; conditions: S. cerevisiae sgs1 mgt1 strain, at 50.0 µM, stronger effect = higher value
How it was run: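 This yeast growth screen uses a strain with defined DNA-repair lesions; compound-treated growth is compared with vehicle-treated growth.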

[4] = NCI Yeast Anticancer Drug Screen. Data for the cln2 rad14 strain (AID 165);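 further: 0% = growth equal to vehicle treated cultures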; conditions: S. cerevisiae cln2 rad14 strain, at 50.0 µM, stronger effect = higher value
How it was run: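 Yeast strain cln2 rad14, bearing defects in cell cycle control and DNA repair, serves as the test system; values reflect growth inhibition compared with vehicle.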

[5] = NCI Yeast Anticancer Drug Screen. Data for the bub3 strain (AID 167); conditions: S. cerevisiae bub3 mutant strain, at 50.0 µM, stronger effect = higher value
How it was run: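 In this screen, a yeast mutant lacking normal mitotic checkpoint function is challenged with compound. Relative growth versus vehicle gives the inhibition value.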

[6] = NCI Yeast Anticancer Drug Screen. Data for the mlh1 rad18 strain (AID 175); conditions: S. cerevisiae mlh1 rad18 strain growth inhibition; at 50.0 µM; stronger effect = higher value
How it was run: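 Steps: expose repair-defective yeast to compound; measure growth; express inhibition against vehicle-treated controls.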

Measured: growth inhibition

OCc1ccc2ccccc2n1
inactive: [1] 24% | [2] -1.2% | [3] 21.6% | [4] -1.55% | [5] 12.7% | [6] 31.1%

NNC(=O)CCC(=O)NC1C2CC3CC(C2)CC1C3 (configuration not stated)
inactive: [1] -23.6% | [2] -15.4% | [3] -18.6% | [4] -0.85% | [5] -10.7% | [6] 25.2%

CCCCC(CC)COB(OCC(CC)CCCC)OCC(CC)CCCC (configuration not stated)
inactive: [1] -41% | [2] -38.3% | [3] -22.1% | [4] -0.8% | [5] -23.2% | [6] -24.3%

O=Cc1ccc(OCCCOc2ccc([N+](=O)[O-])cc2)cc1
inactive: [1] -5.1% | [2] 1.6% | [3] 11.3% | [4] -12.1% | [5] 33.1% | [6] 42%

Cn1c(=S)c2[nH]c(SCCCc3ccccc3)nc2n(C)c1=O
inactive: [1] -19.4% | [2] -36% | [3] -5.8% | [4] -32.3% | [5] -25.9% | [6] 12.5%

COc1ccccc1C(=O)O
inactive: [1] -7.45% | [2] -16.8% | [3] -9.4% | [4] -1.75% | [5] -7.35% | [6] -5%

CCCCCCC(=O)/C=C/c1ccccc1OCOC
inactive: [1] -3.35% | [2] -9.8% | [3] 4.6% | [4] -13.7% | [5] -18.9% | [6] -4.45%

c1ccc2c(c1)C[N+]1(CCCCCC1)C2
inactive: [1] 7% | [2] 6.05% | [3] 11% | [4] -10.3% | [5] 1.05% | [6] 10.7%

O=C1C(C2CCCCC2)=C2OCC3COC2(O3)c2ccccc21 (configuration not stated)
inactive: [1] -8.75% | [2] -16.6% | [3] -20.1% | [4] -10.1% | [5] -14.6% | [6] -30.7%

COc1ccccc1C(=O)N/N=C\c1c[nH]c2ccccc12
inactive: [1] -3.35% | [2] 2.05% | [3] -4.85% | [4] -6.25% | [5] -5.15% | [6] -8.3%

C(=C(/C=C/C(=C/c1ccccc1)c1ccccc1)c1ccccc1)\c1ccccc1
inactive: [1] 33.5% | [2] 13.8% | [3] -11.7% | [4] -59% | [5] 0.65% | [6] -0.65%

Cc1ccc(-c2nnc(NC(=O)Nc3ccc(Cl)cc3)o2)cc1
inactive: [1] 3.15% | [2] -1.45% | [3] 4.3% | [4] -60.6% | [5] -13.5% | [6] 21.8%

Nc1nc(-c2ccccc2)[nH]c(=O)n1
inactive: [1] -3.3% | [2] -0.45% | [3] -37% | [4] -62.8% | [5] -22.4% | [6] -33%

O=C1c2ccccc2C(=O)N1C1(C(=O)NC2(C(=O)O)CCCC2)CCCC1
inactive: [1] -2.5% | [2] -7.8% | [3] -37.8% | [4] 2.6% | [5] -38.1% | [6] -8.6%

CC(C)c1cc(C(F)(F)F)nc(NNc2nc(C(C)C)cc(C(F)(F)F)n2)n1
inactive: [1] -19.6% | [2] -25.1% | [3] -16.5% | [4] -13.2% | [5] -15.4% | [6] -34.1%

C#CCN(C)Cc1cc(OC)c(OC)c(OC)c1
inactive: [1] -43.2% | [2] -0.75% | [3] 6.55% | [4] -10.9% | [5] 7.65% | [6] 14.4%

CCC(C)C(=O)c1c(O)c(C/C=C(\C)CCC=C(C)C)c(O)c2c(C(O)CC)cc(=O)oc12 (configuration not stated)
inactive: [1] 21.8% | [2] 15.8% | [3] 14.7% | [4] 18.1% | [5] 20.1% | [6] 42.9%

CCC(/C(=N/NC(=O)C[N+](C)(C)C)c1ccccc1)C1OC(=O)c2ccccc21 (configuration not stated)
inactive: [1] 15.2% | [2] 2.15% | [3] 16.1% | [4] 23.2% | [5] 19.4% | [6] 18.4%

O=C(/C=C/c1ccccc1)CC1OC(=O)c2ccccc21 (configuration not stated)
inactive: [1] 14.3% | [2] -15.9% | [3] 10.3% | [4] 23.1% | [5] 3.15% | [6] -20.9%

O=C(NC(=S)Nc1ccc([N+](=O)[O-])cc1Cl)c1ccccc1F
inactive: [1] 14.2% | [2] 6.1% | [3] 20.1% | [4] 21.9% | [5] 24.1% | [6] 20.1%

Cc1ccc(S(=O)(=O)N2CCN(S(=O)(=O)c3ccc(C)cc3)COC2)cc1
inactive: [1] -1.1% | [2] -0.4% | [3] -5.15% | [4] -3.85% | [5] -1.6% | [6] -9.85%

Cc1cc(C)c(C)c(CC(C)(COS(C)(=O)=O)COS(C)(=O)=O)c1C
inactive: [1] 8.6% | [2] 11% | [3] 27.1% | [4] 39.2% | [5] 5.85% | [6] 28.1%

Nc1c(Br)cc(Br)c(C(=O)O)c1Br
inactive: [1] 6.35% | [2] -16.1% | [3] 10.8% | [4] 2.8% | [5] -15.2% | [6] -1.75%

Cc1nc2ccc(Cl)cc2c(=O)[nH]1
inactive: [1] -6.35% | [2] -6.45% | [3] -8.65% | [4] -57.2% | [5] -16.2% | [6] 0.9%

COc1ccc(/C=C2\N=C(c3ccccc3)OC2=O)c(OC)c1C
inactive: [1] -6.1% | [2] -4.9% | [3] -1.65% | [4] -60.4% | [5] 1.9% | [6] -9.95%

COc1cc(/C=C/C(=N\NC(N)=S)c2sc(NNC(C)=O)nc2C)ccc1O
inactive: [1] 22.9% | [2] 6.8% | [3] 16.3% | [4] 21.2% | [5] 24.6% | [6] 14.8%

C1CCCC2(CCC1)OCCO2
inactive: [1] 0.7% | [2] 10.4% | [3] -4.05% | [4] -9.55% | [5] 17.1% | [6] 1.65%

Cn1cnc([N+](=O)[O-])c1Cl
inactive: [1] 43.4% | [2] -3.6% | [3] -2.2% | [4] -7.55% | [5] 19.2% | [6] -1.1%

O=C1C(c2ccccc2)=C(c2ccccc2)/C1=C\c1ccc(Cl)cc1Cl
inactive: [1] 7.4% | [2] -5.9% | [3] -13.9% | [4] -8.9% | [5] 5.5% | [6] -13.8%

NC(=O)c1csc(C2OC3COP(=O)(O)OC3C2O)n1 (configuration not stated)
inactive: [1] -21.1% | [2] -26.2% | [3] -38.6% | [4] -5.65% | [5] -29.1% | [6] -28.9%

CCC1=CC(=O)C(CC)=CC1=O
inactive: [1] 3.05% | [2] 25.2% | [3] -2.15% | [4] -23.7% | [5] 1.95% | [6] 15.6%

N#Cc1nc(NC(=O)c2ccccc2C(=O)O)c(C#N)[nH]1
inactive: [1] 1.5% | [2] 14.1% | [3] -20.8% | [4] 4.95% | [5] -8.85% | [6] -29.3%

C=CCC1(C)C(=O)CCC1=O
inactive: [1] -18.5% | [2] -5.8% | [3] 0.6% | [4] -12.6% | [5] 1.15% | [6] -4.1%

S=c1cn[nH]c2ccccc12
inactive: [1] 16% | [2] 40.1% | [3] 16.9% | [4] 7.85% | [5] 49.6% | [6] 37.6%

CC(=O)C(C(c1ccccc1)N1CCOCC1)N1CCOCC1 (configuration not stated)
inactive: [1] 12.1% | [2] -0.8% | [3] -24% | [4] 1.15% | [5] -23.2% | [6] 6.25%

O=C(O)C1CC1(c1ccccc1)c1ccccc1 (configuration not stated)
inactive: [1] 18.6% | [2] 4.65% | [3] -1.05% | [4] -24.8% | [5] -12.2% | [6] 15.8%

CCC(C)C(O)CC (configuration not stated)
inactive: [1] -9.5% | [2] -8.55% | [3] 2.3% | [4] 19.4% | [5] 7.6% | [6] -16.2%

N#CC(c1ccccc1)C(C#N)c1ccc(Cl)cc1 (configuration not stated)
inactive: [1] 5.75% | [2] 16.2% | [3] -1.35% | [4] -98.5% | [5] 22.4% | [6] 3.8%

COc1cc2c(cc1OC)C1(CCBr)C3CC4C(=CCOC5CC(=O)N2C1C54)CN3C(=O)Cc1ccccc1 (configuration not stated)
inactive: [1] 27.8% | [2] -11.9% | [3] -3.45% | [4] 7.4% | [5] 4.75% | [6] 3.7%

OC1(C2(O)CCCCC2)CCCCC1
inactive: [1] -38.2% | [2] 13.4% | [3] 22.1% | [4] -32.5% | [5] -11.8% | [6] 3.75%

Clc1ccc(-c2nc(CSc3ccccn3)cs2)cc1
inactive: [1] 13.7% | [2] -12.4% | [3] 49.5% | [4] -22.2% | [5] 28.9% | [6] -6.8%

O=C(O)COc1c(F)cc(F)cc1Cl
inactive: [1] 18.1% | [2] 1.9% | [3] 18.4% | [4] -1.05% | [5] 12% | [6] 7.35%
